Measurements from article PMC7862700, “An all-to-all approach to the identification of sequence-specific readers for epigenetic DNA modifications on cytosine”.

How the values were obtained:
Experiment in all cases: DAPPL (digital affinity profiling via proximity ligation, sequencing); 10 mM Tris-HCl pH 7.5, 50 mM NaCl, 1 mM DTT, 4% glycerol, room temperature, 30 min; GST-TFs on glutathione beads, 16-mer random dsDNA library, 0.1% formaldehyde crosslink after washing; high values mean tight binding
[1] = target: T1, FLI1 (Homo sapiens, UniProt Q01543 1-452); settings: protein: recombinant; tags: N-terminal GST; dsDNA, one strand shown
T1 sequence: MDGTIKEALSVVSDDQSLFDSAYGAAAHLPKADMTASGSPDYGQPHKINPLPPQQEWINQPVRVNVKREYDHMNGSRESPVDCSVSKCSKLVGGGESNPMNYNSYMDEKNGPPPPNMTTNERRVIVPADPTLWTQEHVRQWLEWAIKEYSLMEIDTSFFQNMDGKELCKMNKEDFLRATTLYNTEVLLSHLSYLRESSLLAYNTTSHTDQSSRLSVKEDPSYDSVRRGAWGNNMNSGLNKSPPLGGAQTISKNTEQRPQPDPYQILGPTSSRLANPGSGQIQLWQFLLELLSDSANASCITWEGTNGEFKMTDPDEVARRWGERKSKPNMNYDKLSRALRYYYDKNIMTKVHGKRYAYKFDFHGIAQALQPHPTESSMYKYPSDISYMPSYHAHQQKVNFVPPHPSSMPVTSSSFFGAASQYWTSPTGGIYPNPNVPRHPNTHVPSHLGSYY
Procedure, shortened: (§1)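 A tag-only sample was pooled with DNA-barcoded human transcription factors that had been expressed in yeast as GST fusions and captured on glutathione beads. The pools were incubated for 30 min at room temperature with 200 nmole of a random double-stranded 16-mer DNA library in Tris/NaCl/DTT/glycerol buffer, then washed, crosslinked with 0.1% formaldehyde, proximity-ligated (BsaI/T4 ligase, 1 h, 37 °C), PCR-amplified and sequenced on an Illumina NextSeq500. Binding signal is each hexamer's read frequency for a factor divided by its frequency for the tag-only sample.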

[2] = target: T2, GABPA (Homo sapiens, UniProt Q06546 1-454); settings: protein: recombinant; tags: N-terminal GST; dsDNA, one strand shown
T2 sequence: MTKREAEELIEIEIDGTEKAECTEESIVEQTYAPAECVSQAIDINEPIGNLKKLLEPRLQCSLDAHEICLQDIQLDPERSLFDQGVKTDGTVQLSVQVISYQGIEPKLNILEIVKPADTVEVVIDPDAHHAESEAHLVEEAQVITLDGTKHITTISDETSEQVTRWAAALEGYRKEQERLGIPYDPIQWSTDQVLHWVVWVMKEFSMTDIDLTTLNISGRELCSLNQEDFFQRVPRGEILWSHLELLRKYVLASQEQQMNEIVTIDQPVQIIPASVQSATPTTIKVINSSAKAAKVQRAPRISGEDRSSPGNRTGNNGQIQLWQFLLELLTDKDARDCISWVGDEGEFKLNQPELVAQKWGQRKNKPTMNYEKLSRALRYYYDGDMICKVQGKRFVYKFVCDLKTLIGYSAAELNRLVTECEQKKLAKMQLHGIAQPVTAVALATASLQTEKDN
Procedure, shortened: as §1

[3] = target: T3, ERG (Homo sapiens, UniProt P11308 1-479); settings: protein: recombinant; tags: N-terminal GST; dsDNA, one strand shown
T3 sequence: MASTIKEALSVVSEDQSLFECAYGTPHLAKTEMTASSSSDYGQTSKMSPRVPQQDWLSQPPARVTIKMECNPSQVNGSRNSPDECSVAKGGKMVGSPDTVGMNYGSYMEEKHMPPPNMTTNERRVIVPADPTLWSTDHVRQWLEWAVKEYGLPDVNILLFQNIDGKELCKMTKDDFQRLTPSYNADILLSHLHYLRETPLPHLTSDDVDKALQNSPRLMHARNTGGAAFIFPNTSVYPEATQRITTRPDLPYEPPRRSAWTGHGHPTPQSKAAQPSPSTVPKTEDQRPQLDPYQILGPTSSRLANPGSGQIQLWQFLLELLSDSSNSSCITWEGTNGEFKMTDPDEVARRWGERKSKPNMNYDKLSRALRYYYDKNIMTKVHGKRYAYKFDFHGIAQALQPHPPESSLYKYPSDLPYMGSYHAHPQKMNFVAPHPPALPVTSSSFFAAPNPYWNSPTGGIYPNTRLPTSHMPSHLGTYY
Procedure, shortened: as §1

[4] = target: ELF1 (Homo sapiens, UniProt P32519 1-619); settings: protein: recombinant; tags: N-terminal GST; dsDNA, one strand shown
Sequence of ELF1 (P32519 whole entry): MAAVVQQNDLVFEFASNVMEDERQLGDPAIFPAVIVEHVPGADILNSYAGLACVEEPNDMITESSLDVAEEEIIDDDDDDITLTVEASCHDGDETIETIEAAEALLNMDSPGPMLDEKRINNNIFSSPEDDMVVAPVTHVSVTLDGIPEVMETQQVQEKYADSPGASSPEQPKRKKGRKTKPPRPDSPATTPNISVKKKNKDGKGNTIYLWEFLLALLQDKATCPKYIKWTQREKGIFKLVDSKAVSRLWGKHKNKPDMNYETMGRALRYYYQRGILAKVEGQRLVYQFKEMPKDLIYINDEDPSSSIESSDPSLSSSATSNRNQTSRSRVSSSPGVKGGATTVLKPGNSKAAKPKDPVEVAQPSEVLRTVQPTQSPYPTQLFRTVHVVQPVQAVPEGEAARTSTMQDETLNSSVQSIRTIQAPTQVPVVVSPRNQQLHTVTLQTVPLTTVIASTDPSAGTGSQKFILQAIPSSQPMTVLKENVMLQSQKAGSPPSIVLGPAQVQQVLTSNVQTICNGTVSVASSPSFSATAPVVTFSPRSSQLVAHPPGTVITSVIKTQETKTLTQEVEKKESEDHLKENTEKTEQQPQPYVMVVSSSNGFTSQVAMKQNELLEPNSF
Procedure, shortened: as §1

[5] = target: T4, EHF (Homo sapiens, UniProt Q9NZC4 1-300); settings: protein: recombinant; tags: N-terminal GST; dsDNA, one strand shown
T4 sequence: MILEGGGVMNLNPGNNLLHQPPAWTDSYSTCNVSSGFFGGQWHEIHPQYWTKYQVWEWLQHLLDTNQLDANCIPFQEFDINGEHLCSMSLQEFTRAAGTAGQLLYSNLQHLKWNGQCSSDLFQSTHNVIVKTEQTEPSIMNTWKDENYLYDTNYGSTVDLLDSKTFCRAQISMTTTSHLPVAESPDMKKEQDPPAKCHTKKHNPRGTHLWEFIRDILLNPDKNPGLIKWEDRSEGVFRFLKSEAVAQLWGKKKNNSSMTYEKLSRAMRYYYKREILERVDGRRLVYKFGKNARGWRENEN
Procedure, shortened: as §1

[6] = target: T5, ELK3 (Homo sapiens, UniProt P41970 1-407); settings: protein: recombinant; tags: N-terminal GST; dsDNA, one strand shown
T5 sequence: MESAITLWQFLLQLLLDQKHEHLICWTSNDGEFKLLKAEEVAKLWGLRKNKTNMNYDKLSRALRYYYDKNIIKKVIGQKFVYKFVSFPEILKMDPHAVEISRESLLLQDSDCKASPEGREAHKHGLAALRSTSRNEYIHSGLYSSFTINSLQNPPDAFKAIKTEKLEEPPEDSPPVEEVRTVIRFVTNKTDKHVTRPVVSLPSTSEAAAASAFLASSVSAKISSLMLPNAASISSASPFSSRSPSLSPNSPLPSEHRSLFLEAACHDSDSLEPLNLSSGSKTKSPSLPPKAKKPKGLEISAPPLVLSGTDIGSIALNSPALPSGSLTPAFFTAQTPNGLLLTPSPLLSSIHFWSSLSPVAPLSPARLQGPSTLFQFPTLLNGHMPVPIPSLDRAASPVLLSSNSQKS
Procedure, shortened: as §1

[7] = target: T6, FEV (Homo sapiens, UniProt Q99581 1-238); settings: protein: recombinant; tags: N-terminal GST; dsDNA, one strand shown
T6 sequence: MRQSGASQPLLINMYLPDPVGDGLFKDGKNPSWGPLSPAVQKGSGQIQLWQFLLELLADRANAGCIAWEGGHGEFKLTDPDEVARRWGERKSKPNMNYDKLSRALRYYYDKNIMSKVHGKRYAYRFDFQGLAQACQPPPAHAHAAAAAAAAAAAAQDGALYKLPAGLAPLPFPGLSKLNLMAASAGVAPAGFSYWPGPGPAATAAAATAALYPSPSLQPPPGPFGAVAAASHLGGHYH
Procedure, shortened: as §1

[8] = target: ETV5 (Homo sapiens, UniProt P41161 1-510); settings: protein: recombinant; tags: N-terminal GST; dsDNA, one strand shown
Sequence of ETV5 (P41161 whole entry): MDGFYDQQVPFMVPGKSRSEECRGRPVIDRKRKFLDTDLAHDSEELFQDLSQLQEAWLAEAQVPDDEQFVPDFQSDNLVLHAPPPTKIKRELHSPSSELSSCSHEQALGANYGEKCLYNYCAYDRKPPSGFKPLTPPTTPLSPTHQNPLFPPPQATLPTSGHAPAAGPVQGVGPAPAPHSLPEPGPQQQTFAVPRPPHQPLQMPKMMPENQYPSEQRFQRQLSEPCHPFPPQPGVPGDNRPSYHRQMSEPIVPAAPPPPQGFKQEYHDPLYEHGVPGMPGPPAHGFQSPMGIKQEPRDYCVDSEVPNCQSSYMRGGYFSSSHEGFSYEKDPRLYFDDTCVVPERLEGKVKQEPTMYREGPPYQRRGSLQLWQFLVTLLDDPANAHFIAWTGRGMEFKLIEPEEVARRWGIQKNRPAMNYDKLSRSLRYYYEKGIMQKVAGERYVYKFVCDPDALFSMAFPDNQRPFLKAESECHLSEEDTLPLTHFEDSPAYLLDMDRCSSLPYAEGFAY
Procedure, shortened: as §1

[9] = target: HSF1 (Homo sapiens, UniProt Q00613 1-529); settings: protein: recombinant; tags: N-terminal GST; chain copies: 3; dsDNA, one strand shown
Sequence of HSF1 (Q00613 whole entry): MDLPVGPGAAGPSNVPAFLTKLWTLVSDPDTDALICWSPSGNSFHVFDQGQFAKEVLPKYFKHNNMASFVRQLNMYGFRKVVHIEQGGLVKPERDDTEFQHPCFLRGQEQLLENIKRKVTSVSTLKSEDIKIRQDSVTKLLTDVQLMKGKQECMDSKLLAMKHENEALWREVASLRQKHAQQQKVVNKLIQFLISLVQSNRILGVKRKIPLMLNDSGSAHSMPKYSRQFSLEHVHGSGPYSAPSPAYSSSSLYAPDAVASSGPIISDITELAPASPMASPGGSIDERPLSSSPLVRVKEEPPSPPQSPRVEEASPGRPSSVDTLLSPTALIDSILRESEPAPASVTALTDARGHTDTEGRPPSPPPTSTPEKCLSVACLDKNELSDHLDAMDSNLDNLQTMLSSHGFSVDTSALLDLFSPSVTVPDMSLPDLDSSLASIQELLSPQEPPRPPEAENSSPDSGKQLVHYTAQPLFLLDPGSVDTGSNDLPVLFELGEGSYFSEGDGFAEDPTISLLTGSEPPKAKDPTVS
Procedure, shortened: as §1

[10] = target: ELF4 (Homo sapiens, UniProt Q99607 1-663); settings: protein: recombinant; tags: N-terminal GST; dsDNA, one strand shown
Sequence of ELF4 (Q99607 whole entry): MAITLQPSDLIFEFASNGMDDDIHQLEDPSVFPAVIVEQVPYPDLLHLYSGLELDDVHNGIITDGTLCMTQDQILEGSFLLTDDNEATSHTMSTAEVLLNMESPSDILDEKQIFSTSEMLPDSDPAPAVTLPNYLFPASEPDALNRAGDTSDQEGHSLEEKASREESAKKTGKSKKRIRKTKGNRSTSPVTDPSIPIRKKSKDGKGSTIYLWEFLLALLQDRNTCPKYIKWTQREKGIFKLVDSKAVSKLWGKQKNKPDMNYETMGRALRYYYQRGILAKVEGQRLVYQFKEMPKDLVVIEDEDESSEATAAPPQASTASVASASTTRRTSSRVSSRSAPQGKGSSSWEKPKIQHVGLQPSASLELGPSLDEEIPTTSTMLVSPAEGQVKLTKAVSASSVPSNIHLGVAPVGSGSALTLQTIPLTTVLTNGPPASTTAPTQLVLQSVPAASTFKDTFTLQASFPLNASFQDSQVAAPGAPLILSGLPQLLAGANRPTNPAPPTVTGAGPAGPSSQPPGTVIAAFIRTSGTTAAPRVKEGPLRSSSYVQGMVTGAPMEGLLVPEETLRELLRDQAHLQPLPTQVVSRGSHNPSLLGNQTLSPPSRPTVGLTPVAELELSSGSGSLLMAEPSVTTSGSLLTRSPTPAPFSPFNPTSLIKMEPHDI
Procedure, shortened: as §1

[11] = target: T7, ELK4 (Homo sapiens, UniProt P28324-2 1-405); settings: protein: recombinant; tags: N-terminal GST; dsDNA, one strand shown
T7 sequence: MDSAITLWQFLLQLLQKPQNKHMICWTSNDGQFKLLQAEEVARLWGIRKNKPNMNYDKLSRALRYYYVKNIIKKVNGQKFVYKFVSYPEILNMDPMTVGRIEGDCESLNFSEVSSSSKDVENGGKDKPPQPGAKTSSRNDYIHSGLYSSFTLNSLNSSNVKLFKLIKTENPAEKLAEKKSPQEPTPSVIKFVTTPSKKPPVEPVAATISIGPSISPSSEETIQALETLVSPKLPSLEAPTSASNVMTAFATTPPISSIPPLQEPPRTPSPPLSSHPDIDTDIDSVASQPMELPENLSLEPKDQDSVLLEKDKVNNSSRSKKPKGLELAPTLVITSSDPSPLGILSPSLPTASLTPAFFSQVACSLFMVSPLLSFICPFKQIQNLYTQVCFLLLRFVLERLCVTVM
Procedure, shortened: as §1

[12] = target: CRX (Homo sapiens, UniProt O43186 1-299); settings: protein: recombinant; tags: N-terminal GST; dsDNA, one strand shown
Sequence of CRX (O43186 whole entry): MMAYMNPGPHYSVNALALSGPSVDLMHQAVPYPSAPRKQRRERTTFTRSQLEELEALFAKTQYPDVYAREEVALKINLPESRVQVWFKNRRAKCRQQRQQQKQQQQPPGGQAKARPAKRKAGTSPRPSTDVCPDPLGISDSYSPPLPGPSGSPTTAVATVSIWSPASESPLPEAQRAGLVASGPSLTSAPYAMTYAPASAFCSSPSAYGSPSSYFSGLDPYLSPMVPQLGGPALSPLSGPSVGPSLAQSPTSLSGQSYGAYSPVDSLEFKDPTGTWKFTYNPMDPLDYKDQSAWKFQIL
Procedure, shortened: as §1

[13] = target: ETV1 (Homo sapiens, UniProt P50549 1-477); settings: protein: recombinant; tags: N-terminal GST; dsDNA, one strand shown
Sequence of ETV1 (P50549 whole entry): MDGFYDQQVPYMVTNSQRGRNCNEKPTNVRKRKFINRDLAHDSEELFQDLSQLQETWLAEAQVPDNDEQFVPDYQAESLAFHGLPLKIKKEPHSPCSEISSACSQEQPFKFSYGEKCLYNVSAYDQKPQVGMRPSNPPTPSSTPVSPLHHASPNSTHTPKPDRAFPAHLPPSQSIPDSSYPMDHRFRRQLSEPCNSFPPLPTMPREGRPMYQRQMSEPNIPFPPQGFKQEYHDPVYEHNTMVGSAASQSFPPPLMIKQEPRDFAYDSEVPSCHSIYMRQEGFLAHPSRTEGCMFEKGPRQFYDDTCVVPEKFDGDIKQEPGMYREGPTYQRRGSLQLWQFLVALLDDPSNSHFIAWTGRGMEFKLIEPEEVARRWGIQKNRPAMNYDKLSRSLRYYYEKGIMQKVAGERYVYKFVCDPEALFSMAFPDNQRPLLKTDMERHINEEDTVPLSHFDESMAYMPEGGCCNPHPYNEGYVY
Procedure, shortened: as §1

[14] = target: T8, ELK1 (Homo sapiens, UniProt P19419 1-428); settings: protein: recombinant; tags: N-terminal GST; dsDNA, one strand shown
T8 sequence: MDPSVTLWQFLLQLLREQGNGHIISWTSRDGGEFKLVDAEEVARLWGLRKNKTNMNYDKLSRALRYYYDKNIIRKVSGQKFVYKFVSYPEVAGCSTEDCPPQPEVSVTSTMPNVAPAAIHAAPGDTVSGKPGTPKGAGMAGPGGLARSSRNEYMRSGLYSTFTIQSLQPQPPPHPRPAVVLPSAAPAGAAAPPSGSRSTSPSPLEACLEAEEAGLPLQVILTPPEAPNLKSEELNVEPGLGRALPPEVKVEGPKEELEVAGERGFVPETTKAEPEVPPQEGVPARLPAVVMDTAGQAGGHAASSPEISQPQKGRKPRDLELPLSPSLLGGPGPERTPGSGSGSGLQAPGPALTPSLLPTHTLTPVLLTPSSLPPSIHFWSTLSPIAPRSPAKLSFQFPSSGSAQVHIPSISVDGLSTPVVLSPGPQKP
Procedure, shortened: as §1

[15] = target: SPI1 (Homo sapiens, UniProt P17947 1-270); settings: protein: recombinant; tags: N-terminal GST; dsDNA, one strand shown
Procedure, shortened: as §1

[16] = target: T9, ETV2 (Homo sapiens, UniProt O00321 1-342); settings: protein: recombinant; tags: N-terminal GST; dsDNA, one strand shown
T9 sequence: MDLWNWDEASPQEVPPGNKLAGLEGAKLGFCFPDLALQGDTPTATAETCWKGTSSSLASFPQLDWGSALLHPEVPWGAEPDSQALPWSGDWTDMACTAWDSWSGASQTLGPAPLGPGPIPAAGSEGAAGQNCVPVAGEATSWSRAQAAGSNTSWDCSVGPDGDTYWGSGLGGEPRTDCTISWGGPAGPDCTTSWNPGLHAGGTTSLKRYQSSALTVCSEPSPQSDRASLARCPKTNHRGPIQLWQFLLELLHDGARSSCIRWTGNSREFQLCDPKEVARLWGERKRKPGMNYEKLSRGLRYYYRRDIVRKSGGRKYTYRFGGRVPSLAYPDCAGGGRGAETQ
Procedure, shortened: as §1

[17] = target: SPIB (Homo sapiens, UniProt Q01892 1-262); settings: protein: recombinant; tags: N-terminal GST; dsDNA, one strand shown
Sequence of SPIB (Q01892 whole entry): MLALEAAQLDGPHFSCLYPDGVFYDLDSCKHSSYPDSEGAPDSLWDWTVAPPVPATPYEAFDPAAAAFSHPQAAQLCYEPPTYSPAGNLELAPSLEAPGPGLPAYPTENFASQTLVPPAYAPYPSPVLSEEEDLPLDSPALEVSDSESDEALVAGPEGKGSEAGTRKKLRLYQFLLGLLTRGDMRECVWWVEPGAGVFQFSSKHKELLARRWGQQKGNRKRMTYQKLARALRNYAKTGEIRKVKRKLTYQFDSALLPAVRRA
Procedure, shortened: as §1

Sequence	binding signal [1]	binding signal [2]	binding signal [3]	binding signal [4]	binding signal [5]	binding signal [6]	binding signal [7]	binding signal [8]	binding signal [9]	binding signal [10]	binding signal [11]	binding signal [12]	binding signal [13]	binding signal [14]	binding signal [15]	binding signal [16]	binding signal [17]
AGGGCT	1.03 fold enrichment (6-mer frequency, TF over GST control)	1.05 fold enrichment (6-mer frequency, TF over GST control)	1.07 fold enrichment (6-mer frequency, TF over GST control)	1.01 fold enrichment (6-mer frequency, TF over GST control)	1.04 fold enrichment (6-mer frequency, TF over GST control)	1.08 fold enrichment (6-mer frequency, TF over GST control)	1.03 fold enrichment (6-mer frequency, TF over GST control)	1.06 fold enrichment (6-mer frequency, TF over GST control)	1.03 fold enrichment (6-mer frequency, TF over GST control)	1.07 fold enrichment (6-mer frequency, TF over GST control)	1.02 fold enrichment (6-mer frequency, TF over GST control)	1.26 fold enrichment (6-mer frequency, TF over GST control)	1.11 fold enrichment (6-mer frequency, TF over GST control)				
TATCAA	1.1 fold enrichment (6-mer frequency, TF over GST control)	1.13 fold enrichment (6-mer frequency, TF over GST control)	1.03 fold enrichment (6-mer frequency, TF over GST control)	1.02 fold enrichment (6-mer frequency, TF over GST control)		1.02 fold enrichment (6-mer frequency, TF over GST control)		1.03 fold enrichment (6-mer frequency, TF over GST control)	1.01 fold enrichment (6-mer frequency, TF over GST control)	1.03 fold enrichment (6-mer frequency, TF over GST control)	1.09 fold enrichment (6-mer frequency, TF over GST control)	1.21 fold enrichment (6-mer frequency, TF over GST control)	1.01 fold enrichment (6-mer frequency, TF over GST control)	1.06 fold enrichment (6-mer frequency, TF over GST control)	1.02 fold enrichment (6-mer frequency, TF over GST control)	1.11 fold enrichment (6-mer frequency, TF over GST control)	
AGCATC	1.03 fold enrichment (6-mer frequency, TF over GST control)	1.03 fold enrichment (6-mer frequency, TF over GST control)	1.04 fold enrichment (6-mer frequency, TF over GST control)	1.02 fold enrichment (6-mer frequency, TF over GST control)	1.02 fold enrichment (6-mer frequency, TF over GST control)	1.1 fold enrichment (6-mer frequency, TF over GST control)	1.07 fold enrichment (6-mer frequency, TF over GST control)	1.03 fold enrichment (6-mer frequency, TF over GST control)	1.02 fold enrichment (6-mer frequency, TF over GST control)	1.02 fold enrichment (6-mer frequency, TF over GST control)			1.08 fold enrichment (6-mer frequency, TF over GST control)	1.12 fold enrichment (6-mer frequency, TF over GST control)			1.02 fold enrichment (6-mer frequency, TF over GST control)
